Screening data (PubChem)
In the library only some 1.7% were active in any assay of this set; here they are far more common.
PREPL inhibitor – human PREPL enzyme inhibition; actives 0.68% (n = 320,000); Q4J6C6; AID 2751; recombinant PREPL, fluorescence polarization activity-based probe; inhibition, % at 5.96 µM;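 note: 0% = enzyme with DMSO and 100% = wells lacking enzyme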
LYPLA2 inh – counter-screen for PME1 inhibitors: inhibitors of human LYPLA2; O95372; recombinant LYPLA2, FP-Rh probe fluorescence polarization; inhibition, % at 5.9 µM; actives 0.38% (n = 320,000);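 active = inhibition above the screen-wide mean plus 3 SD, limit set per campaign, cut at about 26% in these data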;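 note: 0% = LYPLA2 with DMSO and 100% = wells lacking LYPLA2 enzyme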
Target sequence (O95372 whole entry, looked up): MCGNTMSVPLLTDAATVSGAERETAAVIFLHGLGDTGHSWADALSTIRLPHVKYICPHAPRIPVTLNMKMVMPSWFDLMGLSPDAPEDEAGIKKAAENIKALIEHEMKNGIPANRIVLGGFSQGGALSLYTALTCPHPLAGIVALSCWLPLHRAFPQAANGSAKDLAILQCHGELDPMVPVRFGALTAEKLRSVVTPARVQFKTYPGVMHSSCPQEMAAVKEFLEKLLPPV
Hck-Nef inh – inhibitors of human Hck kinase activated by Nef. Recombinant Hck-YEEI plus Nef, Z-Lyte FRET kinase assay. AID 463187. inhibition, % at 20 µM. actives 0.68% (n = 220,000);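 active = Hck-Nef kinase inhibition above about 50%, limit read from the data; inactive = inhibition below that limit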;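 note: 0% = DMSO with Hck plus Nef and 100% = Hck alone without Nef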
p97 inhibitor – human p97 ATPase inhibition; P55072; recombinant p97 ATPase, Kinase-Glo ATP luminescence, 3 h; inhibition, % at 8 µM; actives 0.42% (n = 220,000); AID 1481; in the data active = inhibition above about 15%;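 note: 0% = DMSO vehicle and 100% = wells lacking enzyme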
Rin1 Abl inh – inhibitors of human Rin1-Abl protein interaction | AID 588664 | P00519+Q13671 | actives 0.4% (n = 360,000) | inhibition, % at 7.35 µM | TR-FRET Rin1/Abl binding, biochemical; in the data active = inhibition above about 5%, passing the limit was not always enough
LYPLA1 inh – blocks human lysophospholipase 1, a PME1 counter-screen; O75608; recombinant LYPLA1, FP-Rh probe fluorescence polarization; inhibition, % at 5.9 µM; actives 0.16% (n = 320,000);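 active = inhibition above the mean of all tested compounds plus 3 SD, set per campaign, cut at about 14% in these data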;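 note: inhibitors block serine hydrolase probe labeling of LYPLA1 so polarization falls; 0% = enzyme with DMSO and 100% = wells lacking LYPLA1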
Target sequence (O75608 whole entry, looked up): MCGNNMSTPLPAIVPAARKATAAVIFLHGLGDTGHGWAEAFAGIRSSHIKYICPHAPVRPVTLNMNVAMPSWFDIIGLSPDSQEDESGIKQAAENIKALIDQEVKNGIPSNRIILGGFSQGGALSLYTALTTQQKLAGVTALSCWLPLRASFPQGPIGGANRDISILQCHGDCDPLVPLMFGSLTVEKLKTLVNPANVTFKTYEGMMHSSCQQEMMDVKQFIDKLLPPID
PREPL inh cf – human PREPL inhibition, confirmation | shares compounds with PREPL inhibitor | recombinant PREPL, fluorescence polarization activity probe | inhibition, % at 5.96 µM | actives 67% (n = 2,000) | AID 2803;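 note: 0% = protein with DMSO and 100% = wells lacking protein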
Starred values were filed as active, the others as inactive; x = no result shown. Cut-off read from the data, not from the text of the source, unless noted: active = inhibition above about 43%; inactive = the rest.

SMILES | PREPL inhibitor | LYPLA2 inh | Hck-Nef inh | p97 inhibitor | Rin1 Abl inh | LYPLA1 inh | PREPL inh cf
O=C(OCC(=O)N1CCN(c2ccc(F)cc2)CC1)c1cnc2ccccc2n1 | 49* | x | x | x | -2 | x | 31
O=c1oc(-c2ccc(O)c(O)c2)cc2cccc(O)c12 | 67* | x | x | x | 0 | x | 38
Cc1ccc2c(c1)c1c3n2CCN(CC(O)CNC(C)C)C3CCC1 (stereo not given) | 44* | -6 | x | x | -3 | 1 | 31
COc1cc(NC(=O)C2CC(c3ccc(Cl)cc3)=NO2)cc(OC)c1OC (stereo not given) | 44* | -3 | x | x | 1 | -4 | 38
O=C(Oc1ccc2ccc(=O)oc2c1)c1cccs1 | 45* | 7 | 56* | 3 | -1 | -1 | 60*
C#CCOCCOCCOCCNc1nc(N2CCN(C(=O)CCCCCCCCCCNC(=O)[C@@H](CCC(=O)O)n3cc(CCCCCN)nn3)CC2)nc(N2CCN(C(=O)CCCCCCCCCCNC(=O)[C@H](CO)n3cc(CCCCCN)nn3)CC2)n1 | 46* | -4 | x | x | 6 | -6 | 31
COc1ccc(-c2ccc(CN3C(CC(C)C)C(=O)N(Cc4cn(CCC5OCCCO5)nn4)CCS3(=O)=O)cc2)cc1OC (stereo not given) | x | x | x | x | 0 | x | x
Cc1cccc(C(=O)NC(=S)Nc2ccc(Cc3ccncc3)cc2)c1 | -1 | 25 | 15 | 1 | -1 | 0 | x
Cc1ccc(C)c(S(=O)(=O)N2CCN(C(=O)CCCc3c[nH]c4ccccc34)CC2)c1 | 47* | 0 | x | x | -1 | -2 | 35
COc1ccc(C(CNC(=O)c2oc3c(Cl)cccc3c2C)N2CCCC2)cc1 (stereo not given) | -36 | 2 | x | x | 2 | 2 | x
CCC[C@@H](CN1CCC[C@H]1CN1C(N)=NC[C@H]1CC(C)C)N1C[C@@H](Cc2ccccc2)N(CCCC2CCCC2)C1=N | 49* | x | x | x | 2 | x | 41
COc1ccc(C(=O)Nc2ccc3nc(N4CCN(C)CC4)cc(C)c3c2)c(OC)c1 | 48* | 2 | x | x | -3 | 0 | 43
Cn1cnc(S(=O)(=O)N2CCN(c3ccc(Cl)cc3)CC2)c1 | -1 | -2 | x | x | -1 | -3 | x
COC(=O)Cc1c(C)c2ccc(OCC(=O)c3ccc(OC)c(OC)c3)cc2oc1=O | 19 | 3 | x | x | x | 1 | x
COc1cccc(N=Nc2c(N)[nH]n3c(=O)c4c(nc23)CCCC4)c1 | 59* | 0 | 17 | 3 | -4 | 3 | 57*
O=C(CCCn1c(=O)oc2ccccc21)N1CCN(c2ccc(F)cc2)CC1 | -94 | 7 | 30 | 2 | -2 | 2 | x
CCCC(C)c1nc(C(N)=O)c2[nH]c(=O)n(-c3ccc(OC)c(OC)c3)c2n1 (stereo not given) | -6 | 2 | x | x | 2 | 0 | x
CC1(C)CC(=O)N(c2ccc(Cl)c(Cl)c2)C(=O)C1 | 3 | -4 | x | x | -4 | -5 | x
CC(C(=O)c1ccccc1)[n+]1cccc(Br)c1 (stereo not given) | 8 | 4 | x | x | 3 | 0 | x
O=C(C[n+]1ccc(C(=O)N/N=C/c2ccc(Cl)cc2Cl)cc1)c1ccccc1 | 45* | 0 | 1 | -5 | -4 | -5 | 24
CC(C)NCC(O)Cn1c2c(c3ccccc31)CCc1c-2cnn1-c1ccccc1 (stereo not given) | 66* | 0 | 1 | 1 | 0 | 0 | 82*
Cc1ccc(NS(=O)(=O)c2cc3c4c(cccc4c2)C(=O)NC3=O)cc1C | 45* | 7 | 7 | 9 | 0 | 7 | 31
CCc1ccc(S(=O)(=O)Nc2cc3c(cc2C)n(C)c(=O)n3C)cc1 | 3 | -1 | x | x | 5 | 2 | x
Cc1ccc(-c2[nH]c3ccccc3c2SCCN)cc1 | 57* | -2 | 17 | 9 | -3 | -1 | 41
COCCCNC(=O)/C(C#N)=C/c1c(N2CCN(c3ccc(OC)cc3)CC2)nc2c(C)cccn2c1=O | 51* | 8 | x | x | 2 | -2 | 52*
SMILES | PREPL inhibitor | LYPLA2 inh | Hck-Nef inh | p97 inhibitor | Rin1 Abl inh | LYPLA1 inh | PREPL inh cf
COC(=O)CCC(=O)OC1(C)C(=O)C2=CN(C(CO)CO)C(c3ccc(OC)cc3)=CC2=C(Br)C1=O (stereo not given) | 58* | -2 | 8 | x | x | 0 | 40
CCc1ccc(C(C#N)=CC=Cc2ccccc2)cc1 | x | x | x | x | 1 | x | x
NCCSc1c(-c2ccc(Cl)cc2)[nH]c2ccccc12 | 46* | -1 | 17 | 5 | -32 | -7 | 39
COc1cc(/C=C2\SC(c3ccc(C)cc3)=NC2=O)cc(OC)c1O | 21 | 1 | 2 | 7 | 0 | -2 | x
O=C1NC(=S)S/C1=C/c1ccc(OC(=O)c2ccco2)cc1 | 65* | -9 | x | x | 0 | -5 | 69*
CCOc1cccc(C=NNc2ccc(S(=O)(=O)Nc3ccccc3C(=O)O)cc2[N+](=O)[O-])c1O | 27 | x | x | x | 3 | x | x
C#CCOCCOCCOCCNc1nc(N2CCN(C(=O)CCCCCCCCCCNC(=O)[C@H](CCCCN)n3cc(C)nn3)CC2)nc(N2CCN(C(=O)CCCCCCCCCCNC(=O)[C@H](CCCN=C(N)N)n3cc(C[C@@H](C)CC)nn3)CC2)n1 | 47* | 4 | x | x | x | -3 | 56*
O=C(Nn1cnc2ccccc2c1=O)c1ccccc1Cl | 8 | 3 | 0 | 0 | 0 | 0 | x
CC1(C)C(=O)Nc2ccccc2N1C(=O)COC(=O)Cc1ccc(Cl)c(Cl)c1 | 47* | x | x | x | 0 | x | 38
CC(C)Nc1nnc(SCC(=O)Nc2ccc3c(c2)C(=O)c2ccccc2C3=O)s1 | 44* | 22 | 16 | 4 | -7 | -7 | 52*
COc1cc(O)c(C(CCN2CCCC2)c2cc(OC)c(OC)c(OC)c2)c(OC)c1 (stereo not given) | 45* | 2 | 31 | x | 2 | 1 | 47*
